# Laboratory results reported in PubChem BioAssay.
# Calls of active or inactive are those of the source.
# Test system: Sonic hedgehog protein (Shh)
# Test: small-molecule binders of Shh protein, primary screen, biochemical, small-molecule microarray, 635/667 nm fluorescence (AID 1151);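 further: Shh protein binding to compounds spotted on small-molecule microarray slides; score combines spot fluorescence intensity with signal-to-noise across triplicate slides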
# Details: small-molecule microarray binding, 635 nm fluorescence; higher = more signal
row,SMILES,composite z-score
1,C=CCC(OC(C)=O)[C@@H]1[C@@H](N(Cc2ccc(-c3cccc(C(F)(F)F)c3)o2)C(=O)Cc2ccc(OC)cc2)c2cc(OCCCO)ccc2N1C(=O)Cc1ccc2ccccc2c1 (some centres undefined),0.0678
2,CO[C@H]1O[C@H](CO)[C@@H](OC(=O)c2ccc(Br)cc2)[C@@H]2OC(=O)[C@H](Cc3ccccc3)C/C=C/C[C@@H](Cc3ccccc3)C(=O)O[C@@H]12,0.984
3,O=C(CS)NCCCCCCNC(=O)[C@@H]1C[C@@H]2C(=O)NCC(=O)N2[C@@H]1c1ccc(O)cc1,0.236
4,COCCOC(=O)N1C(=O)[C@@]2(c3cc(C#CCNC(N)=O)ccc31)[C@H](c1ccc(OCCO)cc1)N1[C@H](c3ccccc3)[C@H](c3ccccc3)OC(=O)[C@H]1[C@@H]2C(=O)NC[C@H](O)c1ccccc1,1.27
5,CC(C)C[C@@H]1NC(=O)CNC(=O)[C@@]23C(=O)N[C@@H](Cc4ccccc4)C2[C@H](C)[C@@]2(C)O[C@H]2C3/C=C/C/C=C\CNC1=O (some centres undefined),1.5
6,COCCOC(=O)N1C(=O)[C@@]2(c3cc(C#CC4(O)CCCCCC4)ccc31)[C@H](c1ccc(OCCO)cc1)N1[C@H](c3ccccc3)[C@H](c3ccccc3)OC(=O)[C@H]1[C@@H]2C(=O)Nc1nc2ccccc2s1,1.84
7,COCCOC(=O)N1C(=O)[C@@]2(c3cc(C#CCC(C(=O)OC)C(=O)OC)ccc31)[C@H](C(=O)NC[C@H](O)c1ccccc1)[C@H]1C(=O)O[C@H](c3ccccc3)[C@H](c3ccccc3)N1[C@@H]2c1ccc(O)cc1,0.863
8,C=C(C(=O)CC[C@H](OC(=O)c1ccccc1-c1ccccc1C(=O)O)c1ccccc1OCCO)C(C)C,1.49
9,C=C(C)[C@@H]1CC=C(C(O)C2C=CC3C(=O)N(c4ccccc4)C(=O)C3N2Nc2ccc(C#N)cc2)CC1 (some centres undefined),-0.0706

# Test system: not listed separately
# Test: E. coli DRC41 culture turbidity changes, primary screen, E. coli filamentation inducer project, strain DRC41, OD650, 48 h (AID 1152);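 further: E. coli MC1000 strain DRC41 lacking acrAB efflux pump and sulA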
# Details: E. coli DRC41 (acrAB sulA), higher = more signal, called active from +8 up or from −8 down
row,SMILES,z-score
1,COC(=O)C(CC#Cc1ccc2c(c1)[C@]1(C(=O)N2)[C@H](c2ccc(O)cc2)N2[C@H](c3ccccc3)[C@H](c3ccccc3)OC(=O)[C@H]2[C@@H]1C(=O)N1CCCCCCC1)C(=O)OC,1.11 (inactive)
2,CC(C)=CCCC(C)=CC(O)C1C=CC2C(=O)N(c3ccccc3)C(=O)C2N1Nc1ccccc1F (centres undefined),0.404 (inactive)
3,CN(C)CCCCNC(=O)[C@H]1C[C@H]2C(=O)N[C@@H](CCCC[N+](C)(C)C)C(=O)N2[C@H]1c1ccc(O)cc1,1.67 (inactive)
4,CN(C)CCCNC(=O)[C@@H]1c2ccccc2C(=O)N(C2CCCCC2)[C@H]1c1ccc(CO)cc1,0.196 (inactive)
5,CC(C)CNC(=O)[C@@H]1c2ccccc2C(=O)N(C2CCCCC2)[C@H]1c1ccc(CO)cc1,3.5 (inactive)
6,O=C1C2C=CC(C(O)c3ccco3)N(Nc3ccccc3)C2C(=O)N1c1ccccc1 (centres undefined),-0.292 (inactive)
7,COc1ccc([Si](C)(C)[C@@H]2[C@@H](CCn3cc([C@H](O)c4ccccc4)nn3)O[C@]3(C(=O)N(c4ccccc4)c4ccccc43)[C@H]2C)cc1,0.424 (inactive)
8,CCCNC(=O)[C@@]1(Sc2ccc(C)cc2)CC(=O)N(C2CCCCC2)[C@@H]1c1ccc(CO)cc1I,-0.629 (inactive)
9,COC(=O)C(CC#Cc1ccc2c(c1)[C@]1(C(=O)N2)[C@H](C(=O)Nc2nc3ccccc3s2)[C@H]2C(=O)O[C@H](c3ccccc3)[C@H](c3ccccc3)N2[C@@H]1c1ccc(OCCO)cc1)C(=O)OC,2.65 (inactive)
10,CC(=O)NCCCC[C@@H]1NC(=O)[C@@H]2C[C@H](C(=O)NCCCCCCN)[C@H](c3cccc(OCCO)c3)N2C1=O,-0.813 (inactive)
11,COc1ccc([Si](C)(C)[C@H]2[C@H](CCO)O[C@@]3(C(=O)N(Cc4ccc(N5C(=O)c6ccccc6Oc6ccccc65)cc4)c4ccccc43)[C@@H]2C)cc1,0.157 (inactive)
12,CCCCC=C[C@@H](NC(=O)c1ccccc1)c1ccccc1,-2.36 (inactive)
13,COCCOC(=O)N1C(=O)[C@@]2(c3cc(C#CC4=CCCCC4)ccc31)[C@H](C(=O)N1CCCCCCC1)[C@H]1C(=O)O[C@H](c3ccccc3)[C@H](c3ccccc3)N1[C@@H]2c1ccc(OCCO)cc1,-1.1 (inactive)
14,COCCOC(=O)N1C(=O)[C@@]2(c3cc(C#CCNC(N)=O)ccc31)[C@H](c1ccc(O)cc1)N1[C@H](c3ccccc3)[C@H](c3ccccc3)OC(=O)[C@H]1[C@@H]2C(=O)N1CCN(c2ncccn2)CC1,-0.279 (inactive)
15,COCCOC(=O)N1C(=O)[C@@]2(c3cc(C#CCCO)ccc31)[C@H](c1ccccc1OCCO)N1[C@H](c3ccccc3)[C@H](c3ccccc3)OC(=O)[C@H]1[C@@H]2C(=O)N1CCCCCCC1,1.59 (inactive)
16,CC(=O)N1CC(C(O)C2C=CC3C(=O)NC(=O)C3N2Nc2ccc(Cl)cc2Cl)c2ccccc21 (centres undefined),-1.14 (inactive)
17,COc1cc2c(cc1OC)CN(C(=O)[C@@H]1[C@H]3C(=O)O[C@H](c4ccccc4)[C@H](c4ccccc4)N3[C@H](c3ccc(O)cc3)[C@@]13C(=O)Nc1ccc(C#CCCO)cc13)CC2,-0.0186 (inactive)
18,NCCCCCNC(=O)[C@H]1C[C@H]2C(=O)N[C@@H](Cc3ccccc3)C(=O)N2[C@H]1c1ccc(O)cc1,0.097 (inactive)

row,SMILES,z-score
1,CC(C)OC(=O)CC(=O)CC(O)c1ccc([N+](=O)[O-])cc1 (centres undefined),-0.314 (inactive)
2,CCCNC(=O)[C@@]1(C)c2ccccc2C(=O)N(Cc2ccccc2)[C@H]1c1ccc(CO)cc1,1.3 (inactive)
3,COC(=O)[C@@]1(Cc2ccc(OC)cc2)[C@H]2c3cc(C(=O)N4CCCC4)n(Cc4cc(C)n(C)n4)c3C[C@H]2CN1C(=O)c1ccccc1,-0.703 (inactive)
4,C=CCC(OC(C)=O)[C@@H]1[C@@H](N(Cc2ccc(-c3cccc(C(F)(F)F)c3)o2)C(=O)c2ccc(C)cc2)c2cc(OCCCO)ccc2N1C(=O)Cc1ccc(OC)cc1 (some centres undefined),2.06 (inactive)
5,CC(=O)n1cc(C(O)C2C=CC3C(=O)N(c4ccccc4)C(=O)C3N2Nc2ccc(C(C)C)cc2)c2ccccc21 (centres undefined),-1.44 (inactive)
6,C=CCC(OC(C)=O)[C@@H]1[C@@H](N(Cc2ccc(-c3ccccc3)cc2)C(=O)c2ccc(C)cc2)c2cc(OCCCO)ccc2N1C(=O)Cc1ccc2ccccc2c1 (some centres undefined),2.43 (inactive)
7,COc1cc(C(O)C2C=CC3C(=O)N(Cc4ccccc4)C(=O)C3N2n2cnnc2)cc(OC)c1OC (centres undefined),1.31 (inactive)
8,COc1ccc(C(=O)Nc2cccc(CN3C(=O)[C@@]4(O[C@@H](CC(=O)N(CCO)Cc5ccccc5)[C@H]([Si](C)(C)c5ccc(OC)cc5)[C@H]4C)c4ccccc43)c2)cc1,1.23 (inactive)
9,C=CCC(OC(C)=O)[C@@H]1[C@@H](N(Cc2ccc(-c3cccc(C(F)(F)F)c3)o2)C(=O)Cc2ccc(OC)cc2)c2cc(OCCCO)ccc2N1C(=O)Cc1ccc2ccccc2c1 (some centres undefined),-0.597 (inactive)
10,CO[C@H]1O[C@H](CO)[C@@H](OC(=O)c2ccc(Br)cc2)[C@@H]2OC(=O)[C@H](Cc3ccccc3)C/C=C/C[C@@H](Cc3ccccc3)C(=O)O[C@@H]12,2.28 (inactive)
11,O=C(CS)NCCCCCCNC(=O)[C@@H]1C[C@@H]2C(=O)NCC(=O)N2[C@@H]1c1ccc(O)cc1,1.58 (inactive)
12,COCCOC(=O)N1C(=O)[C@@]2(c3cc(C#CCNC(N)=O)ccc31)[C@H](c1ccc(OCCO)cc1)N1[C@H](c3ccccc3)[C@H](c3ccccc3)OC(=O)[C@H]1[C@@H]2C(=O)NC[C@H](O)c1ccccc1,0.402 (inactive)
13,CC(C)C[C@@H]1NC(=O)CNC(=O)[C@@]23C(=O)N[C@@H](Cc4ccccc4)C2[C@H](C)[C@@]2(C)O[C@H]2C3/C=C/C/C=C\CNC1=O (some centres undefined),-0.455 (inactive)
14,COCCOC(=O)N1C(=O)[C@@]2(c3cc(C#CC4(O)CCCCCC4)ccc31)[C@H](c1ccc(OCCO)cc1)N1[C@H](c3ccccc3)[C@H](c3ccccc3)OC(=O)[C@H]1[C@@H]2C(=O)Nc1nc2ccccc2s1,-0.595 (inactive)
15,COCCOC(=O)N1C(=O)[C@@]2(c3cc(C#CCC(C(=O)OC)C(=O)OC)ccc31)[C@H](C(=O)NC[C@H](O)c1ccccc1)[C@H]1C(=O)O[C@H](c3ccccc3)[C@H](c3ccccc3)N1[C@@H]2c1ccc(O)cc1,-0.128 (inactive)
16,C=C(C(=O)CC[C@H](OC(=O)c1ccccc1-c1ccccc1C(=O)O)c1ccccc1OCCO)C(C)C,0.342 (inactive)
17,C=C(C)[C@@H]1CC=C(C(O)C2C=CC3C(=O)N(c4ccccc4)C(=O)C3N2Nc2ccc(C#N)cc2)CC1 (some centres undefined),-2.24 (inactive)
